Many of the other results were omitted from the sample, so hits are more common in it than they were.
Pf Dd2 inh – qHTS Primary assay for Inhibitors of Plasmodium falciparum Dd2 growth in vitro. AID 1347417, 2020. Potency, µM (doses to about 28.9 µM), for the others: at the highest dose activity, negative = inhibition, actives largely listed as inhibitors. 120,000 tested, 4.3% active. P. falciparum Dd2 growth, SYBR Green, 72 h; active = well fitted inhibition curve with a large enough effect;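 also: plate controls were DMSO vehicle for no effect and reference drug for full effect; nearly all actives have a fitted effect of over 65% in size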
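Infected erythrocytes (Dd2, 0.3% parasitemia, 2.5% hematocrit final) are added to compound in RPMI-1640/Albumax II medium, grown 72 h at 37C in low oxygen, then lysed with saponin/Triton-X containing SYBR Green and read by fluorescence.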
* = called active by the depositor; i = inactive; [ ] = dose if it differs, or a comment. Potency is read from the fitted curve at half-maximal effect.

SMILES	Pf Dd2 inh
CC(C)(C)C1CCc2nc(NC(=O)COc3ccccc3[N+](=O)[O-])sc2C1 (stereo not drawn)	i
CN(CC1CCCCC1)C1CCOc2ccccc21 (stereo not drawn)	i
COc1ccccc1Nc1c2c(nc3ccc(NC(=O)/C=C/c4cccc(OC)c4OC)cc13)CCCC2	1.12µM*
Cc1ccc(CNC(=O)c2cc(-c3ccc(C)c(C)c3)nc3ccccc23)cc1	41.8%
Cc1cn2nnc(C(=O)NC3CCN(Cc4ccccc4)CC3)c2c(=O)[nH]1	26.3%
Cc1ccc(S(=O)(=O)N2c3ccccc3CC2c2nnc(C3CCOCC3)o2)cc1F (stereo not drawn)	i
CCc1ccccc1NC(=O)Cn1c(=O)n(Cc2ccccc2)c(=O)c2c(C)c(C(=O)N(C)C)sc21	4.47µM*
CC(=O)N1CCN(C(=O)C[C@@H]2C[C@@H](C(C)C)[C@H](CNC(=O)C3CC3)C=C2C)CC1	i
COc1ccc(CNC(=O)c2cc3cccc4c3n2CC(C)S4)c(OC)c1 (stereo not drawn)	i
CCc1nn2c(=O)cc(COC(=O)c3cccc(NC(=O)COc4ccccc4F)c3)nc2s1	i
COc1ccccc1NC(=O)CSc1oc(-c2ccco2)nc1S(=O)(=O)c1ccc(C)cc1	-0.1%
Cc1cc(N2CCN(c3ccccc3)CC2)n2cnnc2n1	32.1%
COC1C(=O)N(C2CCN(Cc3ccc(F)cc3F)CC2)C12CCOCC2 (stereo not drawn)	-7.7%
CN1CCN(C(=O)CCCOc2ccccc2)CC12CCNC(=O)CC2 (stereo not drawn)	-7.3%
CCN(CC)S(=O)(=O)c1ccc(OC)c(NC(=O)c2sc3ccccc3c2Cl)c1	28.8%
COc1cccc(-c2cc(C3CCN(C(=O)NCCc4ccccc4)CC3)[nH]n2)c1	i
COCCCN1CC2(CCN(C(=O)Cc3nonc3C)CC2)CC1=O	-18.2%
O=C(C1CCCCC1)N1CC[C@H](c2nc3ccc(C(F)(F)F)cc3[nH]2)C1	i
O=c1cc(-c2cccnc2)oc2c(NCc3ccc(F)cc3)nccc12	11.2µM*
CNC(=O)[C@@H](c1ccccc1)N1CCC[C@H]1C(=O)NCc1ccc(C(F)(F)F)cc1	i
CN1CC(=O)N(c2ccccc2F)Cc2c(NCc3ccc4c(c3)OCO4)ncnc21	-1.6%
CC(C)(N)C(=O)N1CCCC(N2CCN(c3ccccc3)CC2)C1 (stereo not drawn)	-9.8%
COc1ccc(C(=O)Nc2cc(C(F)(F)F)ccc2N2CCN(c3ccccc3)CC2)cc1OC	-7.3%
Cc1ccc(-c2cccc(CN3C4CCC3CN(C(=O)c3ccncc3)C4)c2)c(C)c1	-21.5%
COc1ccc(C)cc1Nc1c2c(nc3ccccc13)CCC2	12.6µM*
SMILES	Pf Dd2 inh
COCCNC(=O)CN1C(=O)COc2ccc(S(=O)(=O)N3CCCCCC3)cc21	25.0%
COCCCN1CCc2nc(SCC(=O)Nc3ccc(C)c(Cl)c3)[nH]c(=O)c2C1	18.2%
Cc1nc(-c2c3n(c(=O)n(Cc4cccc(Br)c4)c2=O)CCCC3)no1	-28.5%
CC(C)c1ccc(NC(=O)CCC2CCN(C(=O)c3ccccc3)CC2)cc1	i
CCOc1ccc(C(=O)NCCc2sc(-c3ccc(F)cc3)nc2C)cc1	i
Cn1nnnc1SCCCNCc1cccc(OCc2ccc(F)cc2)c1	5.62µM*
Cc1ccc(/C=C/c2nc3ccccc3[nH]2)cc1	10µM*
CC(C)(C)CC(=O)Nc1nc2c(s1)C[C@@H]1[C@](C)(CO)[C@H](O)CC[C@@]1(C)[C@@H]2CC(=O)NCc1ccco1	i
COc1ccc(C2(C(=O)NCCC3CCN(C(=O)Nc4ccccc4C)CC3)CC2)cc1	i
CN1CCc2[nH]cnc2C12CCN(C(=O)c1cccc(-n3cccn3)c1)CC2	-2.4%
CCn1c(=O)cc(OCC(=O)Nc2ccc(C)c(F)c2)c2ccccc21	23.4%
CCOc1ccc(Br)cc1S(=O)(=O)Nc1cccc(-c2ccc(OC)nn2)c1	4.6%
Cc1cccc(NC(=O)Nc2ccc(C)n(CC(=O)NCc3ccccc3Cl)c2=O)c1	0.7%
CCOC(=O)c1c(C)[nH]c(C)c1S(=O)(=O)N1CCC(C(=O)N2CCN(c3cccc(C)c3C)CC2)CC1	-0.1%
Cc1ccc(CN2CCC(N3CC(OCC4CC4)C34CCOCC4)CC2)s1 (stereo not drawn)	10µM*
COc1ccc(NC(=O)Cn2cc(C(=O)c3ccccc3)c(=O)c3cc(OC)ccc32)c(OC)c1	3.3%
O=C(Cc1cccc(F)c1)NCc1nnc2cc(-c3nc(C4CC4)no3)ccn12	i
CCOC(=O)c1c(C)[nH]c(C)c1S(=O)(=O)N(C)CC(=O)N1CCN(c2ccc(Cl)cc2)CC1	i
CCC(=O)N1Cc2ccccc2CC2(CCCN(Cc3ccncc3)C2)C1 (stereo not drawn)	-5.9%
COc1ccc(-c2cc3c(cn2)CN(C)CCN3)cc1OC	7.2%[44.1 µM]
COCCn1ncc(N2CCCC(CC(=O)NCc3ccccc3OC)C2)cc1=O (stereo not drawn)	-19.5%
COc1ccc2[nH]c3c(c2c1)CCN(C(=O)c1cccc(Cl)c1)C3c1ccc(F)cc1 (stereo not drawn)	-20.5%
CCN(Cc1cccc2cnccc12)CC1CCCN(CCc2cccc(F)c2)C1 (stereo not drawn)	2.24µM*
Cc1ccccc1-c1nccc2c(=O)cc(-c3ccncc3)oc12	-18.5%[44.1 µM]
COC(=O)[C@@H]1Cc2ncn(Cc3ccccc3)c2CN1S(=O)(=O)c1cccs1	i
SMILES	Pf Dd2 inh
C[C@H]1[C@@H]2[C@@H](O)C([C@H](C)C(=O)NCCN3CCOCC3)CC[C@@]2(C)CC[C@@H]1NC(=O)c1ccccn1 (stereo partly drawn)	-14.6%
COCCOC1CN(C2CCN(Cc3ccc(C)o3)CC2)C12CCCCC2 (stereo not drawn)	5.01µM*
O=C(CCc1c[nH]c2ccccc12)NC1CCN(C(=O)N2CC3CC(C2)[C@H]2CCCC(=O)N2C3)CC1 (stereo partly drawn)	-24.1%
CCCCNC(=O)c1ccc2c(c1)N(CC)C(=O)c1ccccc1S2	0.9%
COc1cccc(CNC(=O)CCc2cn(Cc3ccccc3Cl)c3ccccc23)c1	-11.5%
COc1ccc(NC(=O)c2ccc(NC(=O)N3CCSc4ncccc43)cc2)cc1	23.9%
Cc1ccc(Nc2c3c(nc4nncn24)CCC3)cc1C	10µM*
CCOC(=O)C1(Cc2ccc(OC)cc2)CCN(C(=O)c2cccc(Cl)c2)CC1	i
Cc1ccc(N2CC(NC(=O)c3ccc(S(=O)(=O)N4CCOCC4)cc3)CC2=O)cc1 (stereo not drawn)	i
Cc1nc2ccccc2c(=O)n1-c1ccc(NC(=O)c2ccc([N+](=O)[O-])cc2)cc1	15.3%
Cc1cc(C2CCC2)nc(N2C[C@@H](C)[C@@](C)(O)C2)n1	-6.5%
COc1ccccc1N1CCN(C(=O)Nc2cn(CC(C)C)c(=O)c3ccccc23)CC1	44.8%[5.79 µM]
COCc1nc2nc(-c3ccccc3)c(-c3ccccc3O)cc2n1C	4.47µM*
COc1cccc(CC(=O)N2CCCC(CN3CCCC3)CC2)c1 (stereo not drawn)	1µM*
O=C(Nc1ccc(F)cc1F)C1CCCN1S(=O)(=O)c1cccc2nsnc12 (stereo not drawn)	12.0%
O=C(NCc1ccc(Cl)cc1)c1cc(S(=O)(=O)N2CCCCC2)c[nH]1	11.2µM*
CC(=O)N[C@H]1C[C@@H](Cc2cc(CN(C)C)on2)C1(C)C	-17.1%[44.1 µM]
Cc1cc(Cl)ccc1-c1ccc(C=O)cc1	10.7%[44.1 µM]
